ELG1 genotox: induces genotoxicity in HEK293T cells with luciferase-tagged ELG1; 330,000 compounds, 1.3% hits; Potency, µM (series often up to 46 µM), for the others: top-dose activity change, positive = activation, usual class: activators; HEK293T ELG1-luciferase reporter, luminescence, 16 h; AID 504466; note: % of control where 0% means no effect; nearly all actives have a fitted effect of over 60% in size
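Screening used a luciferase reporter fused to human ELG1 in HEK293T cells. Luminescence was read on a CCD plate imager after 16 hr exposure and 30 min ONE-Glo incubation.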
SMN2 splice up: increases expression of the SMN2 splice variant; HEK293 SMN2-luciferase splicing reporter, luminescence, 30-36 h; Potency, µM (top dose mostly 46.1 µM), without a hit: at the highest dose activity change, positive = activation, hits mostly activators; 210,000 compounds, 2.8% hits; AID 1458; note: % of control where 0% means no effect; nearly all actives have a fitted effect of over 55% in size
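HEK293 cells carry an SMN2 […]–luciferase reporter in which exon 7 inclusion puts luciferase in frame. Cells were plated 10-12 h before compound addition, then incubated 30-36 h at 37C. ONE-Glo luminescence was read; sodium butyrate at 4.5 mM final served as control.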
NPC1 promoter act: activators of NPC1 promoter; Huh7 NPC1 promoter luciferase reporter, 24 h; Potency, µM (series often up to 9.22 µM), inactives show top-dose activation, actives largely listed as activators; 320,000 compounds, 2.4% hits; AID 485313; note: % of control where 0% means no effect; nearly all actives have a fitted effect of over 60% in size
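Cells: Huh7 expressing luciferase under the NPC1 promoter, 1500/well. Seeded 2 h, compound added, incubated 24 h at 37 °C. Luciferase reagent, 10 min ambient, then luminescence.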
FLuc modulator: counter-screen for miR-21 project: firefly luciferase inhibitors or activators; P08659; purified FLuc, Km substrates, luminescence inhibition; Potency, µM (highest dose often 57.5 µM), inactives show at the highest dose activity change, negative = inhibition, most hits filed as inhibitors; 360,000 compounds, 6.9% hits; AID 588342;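 note: plate controls were vehicle for no effect and reference inhibitor for full effect; nearly all actives have a fitted effect of over 55% in size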
Target sequence (P08659 whole entry, looked up): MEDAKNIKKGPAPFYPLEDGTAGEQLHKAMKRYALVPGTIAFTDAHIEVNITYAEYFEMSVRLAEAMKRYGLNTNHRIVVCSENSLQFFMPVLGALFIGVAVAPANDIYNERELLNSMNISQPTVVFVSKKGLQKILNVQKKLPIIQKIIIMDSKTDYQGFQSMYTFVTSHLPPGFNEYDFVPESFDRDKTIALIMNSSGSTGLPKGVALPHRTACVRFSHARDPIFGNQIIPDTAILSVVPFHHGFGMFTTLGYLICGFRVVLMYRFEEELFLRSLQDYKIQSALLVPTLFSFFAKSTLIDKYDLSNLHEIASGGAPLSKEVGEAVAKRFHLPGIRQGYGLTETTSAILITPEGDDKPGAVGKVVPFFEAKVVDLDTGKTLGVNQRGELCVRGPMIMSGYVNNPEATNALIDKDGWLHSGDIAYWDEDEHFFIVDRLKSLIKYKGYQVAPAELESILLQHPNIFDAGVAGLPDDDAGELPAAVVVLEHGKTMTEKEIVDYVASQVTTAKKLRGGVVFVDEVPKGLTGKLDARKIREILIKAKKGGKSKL
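Purified P. pyralis luciferase, 10 nM final, with Km-level 10 uM D-luciferin and 10 uM ATP in 50 mM Tris acetate pH 7.5, 10 mM Mg acetate, 0.01% Tween-20, 0.05% BSA; 6-point qHTS titration about 60 µM downward; luminescence read.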
uPA generation: inhibitors of cell surface uPA generation | cell surface uPA generation assay, qHTS | Potency, µM (top dose mostly 38.3 µM), inactives show top-dose activity change, negative = inhibition, actives largely listed as inhibitors | 330,000 compounds, 0.31% hits | AID 540303; active = well fitted inhibition curve with a large enough effect; inconclusive = small, poorly fitted or top-dose-only effect; inactive = no such curve, though single readings can be large or run the other way; tested in mouse RAW 264.7 cells; note: % is set by controls: 0 for no effect and ±100 for the full control effect; nearly all actives have a fitted effect of over 55% in size
Rab9 promoter act: activators of Rab9 promoter; 320,000 compounds, 2.8% hits; AID 485297; Potency, µM (doses to about 9.22 µM), inactives show at the highest dose activation, negative = inhibition, actives largely listed as activators; Huh7 Rab9 promoter-luciferase reporter, luminescence, 24 h; note: % of control where 0% means no effect; nearly all actives have a fitted effect of over 60% in size
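Cells were plated at 1500 per well in reduced-serum medium with 10% FBS and left 2 h. Compound in DMSO was then added for 24 h at 37 °C. Reporter signal was read by luminescence after 10 min with luciferase detection reagent.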
An asterisk follows results filed as active. Hits are enriched below; roughly 7.3% of the tested compounds scored in any of these assays. Unless noted, calls come from the whole dose curve; as a rule, active = well fitted curve in the direction sought with a large enough effect; inconclusive = small, poorly fitted or top-dose-only effect, or another doubt; inactive = no such curve, though single readings can be large; an effect the other way counts as inactive or inconclusive. Potency is the fitted concentration of half-maximal effect.

`Cc1cccc(NC(=O)c2cc(-c3ccc4c(c3)OCCO4)on2)c1` gave FLuc modulator 0.19µM*.
Screening Cc1ccc(NC(=O)C(=O)NNC(=O)c2cccs2)cc1 returned ELG1 genotox -1.7%, SMN2 splice up 2.1%, NPC1 promoter act 6.4%, FLuc modulator inconclusive, uPA generation -8.7% and Rab9 promoter act 17.7%.
c1cn2c(Nc3ccc4c(c3)OCCO4)c(-c3ccc(N4CCOCC4)cc3)nc2cn1 was read as ELG1 genotox inconclusive, NPC1 promoter act 26.4%, FLuc modulator 2.69µM*, uPA generation inconclusive and Rab9 promoter act 20.8%.
For CC(=O)c1ccc(OCc2ccccc2)c(C)c1O the results were ELG1 genotox inconclusive, SMN2 splice up inconclusive, NPC1 promoter act 15.5%, FLuc modulator 16.9µM*, uPA generation -21.7% and Rab9 promoter act 3.8%.
`Cc1cccc(NC(=O)Nc2ccc(F)cc2)n1` gave ELG1 genotox 11.5%, SMN2 splice up -3.6%, NPC1 promoter act inconclusive, FLuc modulator 8.49µM*, uPA generation -0.5% and Rab9 promoter act inconclusive.
For COc1cc(OC)c(NC(=O)c2c(N3CCCC3=O)c3cc(C)ccc3n2C)cc1Cl the results were FLuc modulator 6.9%.
COc1ccc(NC(=O)c2cc3ccccc3[nH]2)cc1 was read as ELG1 genotox inconclusive, NPC1 promoter act 3.16µM*, FLuc modulator inconclusive, uPA generation -14.2% and Rab9 promoter act 2µM*.
For c1ccc2[nH]c(SCc3ccc(-c4nnco4)cc3)nc2c1 the results were ELG1 genotox inconclusive, SMN2 splice up 25.5%, NPC1 promoter act inconclusive, FLuc modulator 10.7µM*, uPA generation -0.8% and Rab9 promoter act 3.55µM*.
For O=C(CSc1nnc(SCc2ccc(Cl)cc2)s1)N/N=C/c1c[nH]c2ccccc12 the results were ELG1 genotox 10.2%, SMN2 splice up -22.3%, NPC1 promoter act 7.3%, FLuc modulator -4.7%, uPA generation -4.0% and Rab9 promoter act -2.9%.
CCCCC/C=C\C=C\[C@H](O)CCCCCCCC(=O)O was read as SMN2 splice up -6.2%.
Screening COc1ccc(NC(=O)c2ccco2)c([N+](=O)[O-])c1 returned ELG1 genotox inconclusive, SMN2 splice up 35.5µM*, NPC1 promoter act inconclusive, FLuc modulator 21.3µM*, uPA generation 3.7% and Rab9 promoter act 2.51µM*.
Screening CCOC(=O)/C(C#N)=C/c1ccc(-c2ccccc2)o1 returned SMN2 splice up 0.0% and FLuc modulator 9.53µM*.
For C=CCn1c(=NC(=O)c2cccc(N3C(=O)CCC3=O)c2)sc2cccc(OC)c21 the results were ELG1 genotox -8.5%, NPC1 promoter act 0.9%, FLuc modulator inconclusive, uPA generation -4.5% and Rab9 promoter act -2.7%.
`Cc1ccc2[nH]c(=O)c(CN(Cc3ccccc3)C(=S)NCCCN(C)C)cc2c1` gave ELG1 genotox 0.731µM*, NPC1 promoter act 0.316µM*, FLuc modulator 0.757µM*, uPA generation -6.3% and Rab9 promoter act 0.316µM*.
`Cc1cc(C(=O)OCC(=O)N2CCOCC2)c(C)n1-c1ccccc1` gave ELG1 genotox 8.2% and uPA generation 8.5%.
For CCc1ccc(NC(=O)CN2C(=O)CSc3ccc(S(=O)(=O)N(C)C)cc32)cc1 the results were FLuc modulator -19.3%.
For COc1cccc(NC(=O)CSc2nc(=O)n(Cc3ccccn3)c3c2CCC3)c1 the results were FLuc modulator -7.1%.

From PubChem BioAssay
